In the library only some 3.2% were active in any assay of this set; here they are far more common.
USP1-UAF1 inh: Inhibitors of USP1/UAF1: Primary Screen | Potency, µM (series often up to 57.1 µM), actives largely listed as inhibitors | 390,000 compounds, 0.23% hits | recombinant USP1/UAF1, Ub-Rhodamine cleavage fluorescence; further: nearly all actives have a fitted effect of over 60% in size
Target sequence (O94782 whole entry, looked up): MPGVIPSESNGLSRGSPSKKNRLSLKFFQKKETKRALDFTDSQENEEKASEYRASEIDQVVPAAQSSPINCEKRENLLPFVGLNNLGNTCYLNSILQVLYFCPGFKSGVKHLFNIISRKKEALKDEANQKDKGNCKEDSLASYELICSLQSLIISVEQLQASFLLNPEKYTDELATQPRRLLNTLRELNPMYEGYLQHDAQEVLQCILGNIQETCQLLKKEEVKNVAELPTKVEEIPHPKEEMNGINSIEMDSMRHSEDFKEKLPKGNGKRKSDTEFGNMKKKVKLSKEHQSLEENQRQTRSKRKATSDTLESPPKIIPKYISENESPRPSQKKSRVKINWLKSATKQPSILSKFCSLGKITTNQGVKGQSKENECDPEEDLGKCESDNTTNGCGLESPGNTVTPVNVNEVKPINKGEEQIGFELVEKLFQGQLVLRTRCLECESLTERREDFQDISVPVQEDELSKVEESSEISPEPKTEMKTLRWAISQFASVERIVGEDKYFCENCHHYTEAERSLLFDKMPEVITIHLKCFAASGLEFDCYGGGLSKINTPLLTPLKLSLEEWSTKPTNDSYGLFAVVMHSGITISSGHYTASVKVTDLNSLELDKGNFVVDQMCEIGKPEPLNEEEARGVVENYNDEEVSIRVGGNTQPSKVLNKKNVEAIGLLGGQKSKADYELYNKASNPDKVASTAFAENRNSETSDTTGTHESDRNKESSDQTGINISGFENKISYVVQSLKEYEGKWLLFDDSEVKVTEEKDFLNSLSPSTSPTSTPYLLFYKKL
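1 nM enzyme complex + cpd, 15 min RT; start with Ub-Rho 150nM final; kinetic fluorescence ex 480/em 540, 6 reads q60 s. Buffer 50mM HEPES pH 7.8, 0.5mM EDTA, 0.1 mg/ml BSA, 1mM TCEP, 0.01% Tween-20.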
FBPA coupling cs: qHTS Assay for Inhibitors of Fructose-1,6-bisphosphate Aldolase from Giardia Lamblia: Coupling assay counterscreen. activity change, negative = inhibition, % at 58.2 µM, hits read low. coupling enzyme system counterscreen, AmpLite Red fluorescence. 290,000 compounds, 0.67% hits; in the data active means activity change below about -30%
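Compounds tested against the coupling enzymes alone at 57.5 uM final; readout was AmpLite Red fluorescence (525/598 nm) after 20 min at RT.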
GALK inhibitor: qHTS Assay for Inhibitors of Human Galactokinase (GALK) | Purified GALK, Kinase-Glo residual ATP luminescence | Potency, µM (series often up to 57.5 µM), actives largely listed as inhibitors | 270,000 compounds, 0.007% hits | AID 1868, 2009
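Galactose (100 uM) and ATP (35 uM) were turned over by 5 nM GALK for 1 h at RT. Kinase-Glo Plus then converted the remaining ATP into a luminescent signal.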
VDR inh: Inhibitors of the vitamin D receptor (VDR): qHTS | Vitamin D3 receptor (Homo sapiens), P11473 | VDR-SRC2-3 peptide fluorescence polarization, 2 h | Potency, µM, usual class: inhibitors | 400,000 compounds, 0.93% hits | AID 504847, 2011
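Fluorescence polarization assay of small-molecule disruption of VDR binding to coregulator peptide SRC2-3. Compounds and controls pin-transferred, then read after 2 h incubation at ambient room temperature.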
PLK1 PBD block: qHTS for Inhibitors of PLK1-PDB (polo-like kinase 1 - polo-box domain): Primary Screen. Plk1 PBD binding of FITC phosphopeptide, fluorescence polarization. Potency, µM, usual class: inhibitors. 360,000 compounds, 2.8% hits. AID 720504, 2013; further: series mostly up to about 57 µM; nearly all actives have a fitted effect of over 65% in size
USP2a inh: qHTS Assay for Inhibitors of Ubiquitin-specific Protease USP2a Using CHOP2 as the Reporter; Ubiquitin carboxyl-terminal hydrolase 2 (Homo sapiens), O75604; USP2 core, Ub-CHOP2 coupled fluorogenic reporter, 485/531; Potency, µM (titrated, usually from 38.3 µM), most hits filed as inhibitors; 330,000 compounds, 0.01% hits
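Cell-free coupled assay: 10nM USP2 core preincubated 30min RT with compound in Tris-HCl pH 8.0/CaCl2/CHAPS buffer, then 25nM Ub-CHOP2 and 25nM reporter substrate; fluorescence (Ex 485/Em 531) read after 60min RT, normalized to NEM inhibition, concentration-response curves fitted.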
Numbers stand for hits; . = inactive; ? = inconclusive; / = not tested or not shown; ! = not confirmed by another sample. Unless noted, the call rests on the fitted dose curve; in most records, active means well fitted curve in the direction sought with a large enough effect; inconclusive means small, poorly fitted or top-dose-only effect, or another doubt; inactive means no such curve, though single readings can be large; an effect the other way counts as inactive or inconclusive.

SMILES	USP1-UAF1 inh	FBPA coupling cs	GALK inhibitor	VDR inh	PLK1 PBD block	USP2a inh
CCCCCc1c2c(cc(O)c1C(=O)O)OC(=O)c1c(cc(OC)cc1C(=O)CCCC)O2	?	.	.	79µM	27µM	.
Cc1cc(C)n(C(=O)c2ccc([N+](=O)[O-])cc2[N+](=O)[O-])n1	.	.	.	.	.	.
C=CC1=C2C=C(C3CC3)N(CC3CC3)C=C2C(=O)C(C)(OC(=O)c2ccco2)C1=O (stereo unspecified)	?	-31	/	.	.	/
COc1ccc(/C=N/NC(=O)c2ccc(CN3c4cccc5cccc(c45)S3(=O)=O)cc2)cc1	.	.	.	.	.	.
CCCCCCNC(=O)N[C@@H](C(=O)NCCC[C@H]1CN2C(=NC[C@@H]2Cc2ccccc2)N1CCc1cccc(OC)c1)C(C)C	.	.	.	?	1.5µM	.
N#Cc1c(C#N)c(O)c2ccccc2c1O	?	.	.	28µM	13µM	.
Cc1nc(Nc2ccc(Cl)c(Cl)c2)sc1C(=O)Nc1ccccc1	.	.	.	?	26.7µM	.
Cc1cc(C(=O)OCC(=O)N2CCOCC2)c(C)n1-c1ccccc1	.	/	/	.	.	.
CC(=O)c1ccccc1C(=O)N1CCCC(CNC(=O)c2ccccc2Cl)C1 (stereo unspecified)	.	.	.	?	27µM	.
CN1CCN(CC(=O)n2c3c(c4ccccc42)CCCC3)CC1	?	-46.8	.	.	.	.
COC(=O)C1=C(C)OC(N)=C(C#N)C1c1cc2cccc(C)c2nc1Cl (stereo unspecified)	/	.	.	/	/	.
Cc1ccc(C(C)C)c(OCc2ccc(C(=O)N/N=C/c3ccc(O)cc3O)cc2)c1	.	.	.	.	.	.
CCOC(=O)CNC(=O)CCc1nnc2ccc(N3CCC(C)CC3)nn12	.	.	.	?	24µM	.
COc1ccccc1Cn1nnc2c(=O)[nH]c(C3CCN(C(=O)c4ccccc4Cl)CC3)nc21	.	.	.	.	.	.
NS(=O)(=O)c1ccc(N/N=C/c2ccc(O)c(O)c2O)c([N+](=O)[O-])c1	?	-46.3	.	?	2.99µM	.
Cc1sc(NC(=O)c2cc(-c3ccc(Cl)cc3)nc3ccccc23)c(C(N)=O)c1C	.	.	.	.	13µM	.
Clc1ccc(-c2cnc3cccnn23)cc1	/	/	/	/	.	/
Cc1ccc(OCCOC(=O)c2nc3nccc(C)n3n2)cc1	.	.	.	?	27µM	.
COc1ccc(C(=O)N2CCCC(CNC(=O)c3ccccc3Cl)C2)o1 (stereo unspecified)	.	/	.	?	.	.
CCOc1cc2c(C#N)c(N3CCNCC3)nc(N)c2c(N)n1	.	.	.	.	.	.
O=C(COC(=O)COc1ccccc1F)Nc1ccc(Cl)cn1	.	.	.	.	.	.
CCN(CC)c1nc(N)c2c(N)nc(OC)cc2c1C#N	?	/	/	?	.	/
Cc1cc(C)n2nc(/C(C#N)=C/c3ccccn3)c(C#N)c2n1	.	.	.	20µM	.	.
c1csc(-c2nc3c4ccccc4c4ccccc4c3[nH]2)c1	.	.	.	.	.	.
O=C(O)CCNc1cc2ccccc2cc1C(=O)O	.	-30	.	.	.	.
SMILES	USP1-UAF1 inh	FBPA coupling cs	GALK inhibitor	VDR inh	PLK1 PBD block	USP2a inh
CCOC(=O)C1=C(C)N=c2s/c(=C\c3ccc(OCC(=O)O)c(OC)c3)c(=O)n2C1c1ccc(OC)cc1 (stereo unspecified)	?	.	.	?	.	.
CS(=O)(=O)N1CCN(c2ccccc2NC(=O)c2ccc([N+](=O)[O-])o2)CC1	.	.	.	?	3.4µM	.
NS(=O)(=O)Oc1ccccc1	.	.	/	.	.	.
O=C(O)c1ccc(N/N=C/c2ccc(-c3cc(Cl)ccc3Cl)o2)cc1	.	.	/	?	21.2µM	.
Oc1ccccc1C(=S)N1CCCC1	.	.	.	?	?	.
O=c1c2ccccc2c(-c2cccc(C(F)(F)F)c2)nn1-c1ccccc1	.	.	/	.	.	.
COc1ccc(-c2ccccc2C2C3C=CCCC3(C)C(=O)N2Cc2ccccc2)cc1 (stereo unspecified)	/	.	/	79µM	/	/
CCCCN(CCCC)C(=O)c1cc(Cl)ccc1[N+](=O)[O-]	.	.	.	.	.	.
CCOC(=O)Cc1csc(NC(=O)NC2(C(F)(F)F)Oc3ccccc3O2)n1	.	.	.	?	11.9µM	.
COc1cc(NC(=O)c2ccnn2C)c(OC)cc1Cl	.	.	.	.	.	.
C=CCNC(=O)Nc1cc(Cl)ccc1OC	.	.	.	.	26.7µM	.
CCOC(=O)C1=C(C)N=c2s/c(=C/c3cccc([N+](=O)[O-])c3O)c(=O)n2C1c1ccccc1 (stereo unspecified)	.	.	/	?	19µM	.
C/C(Cn1nnc([N+](=O)[O-])n1)=N\NC(=O)c1ccc(Cl)c(Cl)c1	.	-43.4	.	.	.	.
COc1cc(OC)cc(-c2c(-c3ccc(F)cc3)c3cc(Br)ccc3n2C)c1	.	/	/	.	.	.
CSc1ccccc1C(=O)C1CCCN(C(=O)c2cncs2)C1 (stereo unspecified)	.	.	.	31.6µM	13.4µM	.
COC(=O)CCC(=O)OC1(C)C(=O)C=C2C=C(C3CC3)N(CCc3c[nH]c4ccccc34)C=C2C1=O (stereo unspecified)	?	-40!	.	.	.	.
S=C(NCCc1ccccc1)N/N=C/c1cccs1	.	/	/	.	.	/
CN(C)/C=N/c1sc2c(c1C#N)CCCCC2	.	.	/	.	.	.
CC1=NOC(=O)/C1=C/c1ccc(-c2ccc(Cl)cc2)o1	/	.	.	/	/	.
CCOc1ccc(-c2nn[nH]n2)cc1	.	.	.	?	27µM	.
CC(C)c1nnc(NC(=O)CS(=O)(=O)Cc2ccccc2)s1	.	.	.	.	27µM	.
CC(=O)c1ccc(NC(=S)Nc2ccc3cn[nH]c3c2)cc1	.	.	.	.	30µM	.
CCC(=O)Nc1sc(Cc2ccc3c(c2)OCO3)c(C)c1C(N)=O	.	.	.	?	21µM	.
